# From PubChem BioAssay
# Most compounds without a hit are left out; they make up all but 3.7% or so of the library.
# D3 ag – D3 dopamine receptor (human) agonism | D3R DiscoveRx beta-arrestin cells, luminescence, 90 min | max activation, % | P35462 | actives 0.58% (n = 410,000) | AID 652048; in the data active = max activation above about 30%
# Target sequence (P35462 whole entry, looked up): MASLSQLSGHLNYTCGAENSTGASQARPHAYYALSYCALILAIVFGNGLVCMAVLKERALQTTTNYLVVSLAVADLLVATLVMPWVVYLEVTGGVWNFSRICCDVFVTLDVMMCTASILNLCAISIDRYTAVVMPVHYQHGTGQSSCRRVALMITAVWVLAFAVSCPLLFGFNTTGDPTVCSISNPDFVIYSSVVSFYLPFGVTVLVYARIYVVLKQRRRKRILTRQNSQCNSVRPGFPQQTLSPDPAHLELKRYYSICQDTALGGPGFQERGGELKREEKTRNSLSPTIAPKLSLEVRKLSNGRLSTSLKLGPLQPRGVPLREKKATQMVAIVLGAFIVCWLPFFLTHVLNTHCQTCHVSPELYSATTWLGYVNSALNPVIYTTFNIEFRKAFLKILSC
#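 Agonist-mode cell screen: cells plated at 1500/well and incubated overnight at 37 °C, then exposed to library compounds for 90 min at 37 °C. Detection reagent was added for 30–60 min at room temperature, and luminescence was read.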
# B2AR arrestin – agonists driving beta-arrestin recruitment to human beta2-adrenergic receptor; P07550; beta-arrestin recruitment to beta2AR, cell-based reporter; Potency, µM (series often up to 46.1 µM), actives largely listed as activators; actives 0.02% (n = 330,000); AID 492947; also: nearly all actives have a fitted effect of over 65% in size
# D3 antag – D3 dopamine receptor (human) antagonism; P35462; D3R cells, DiscoveRx beta-arrestin luminescence, antagonist mode; stronger effect = lower value; max response, negative = inhibition, %; actives 2.5% (n = 360,000); AID 652054; in the data active = max response below about -50%; inconclusive = no clear call, values can overlap the other calls
#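 Cells expressing the human receptor were seeded at 1500 cells/well, incubated overnight at 37 degrees C in 5% CO2, then exposed to library compounds with dopamine controls for 90 minutes at 37 degrees C before luminescent detection.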
# PTHR1 agonist – activates the human parathyroid hormone receptor PTHR1; Potency, µM (doses to about 115 µM), hits mostly activators; Q03431; AID 743266; HEK293 GP2 PTHR1 cells, GloSensor cAMP luminescence, 1 h; actives 0.075% (n = 410,000); also: nearly all actives have a fitted effect of over 55% in size
#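 HEK-293-derived GP2 cells expressing PTHR1 and a GloSensor cAMP reporter, 3,000/well, plated overnight, given luciferin plus IBMX (each 0.5 mM as added) for 1 h at 37 °C, then compound for 1 h at 37 °C. Luminescence was read after 15 min at room temperature.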
# BRCA1 expr act – activators of BRCA1 expression; MCF7-BRCA1-FFLuc reporter, luminescence, 48 h; response scale: scaled: vehicle 0%, 10 µM genistein 100%; actives 1.1% (n = 380,000); Potency, µM (series often up to 46.1 µM), most hits filed as activators; AID 624202; also: nearly all actives have a fitted effect of over 80% in size
#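 48 h compound treatment of MCF7-BRCA1-FFLuc cells (phenol-red free MEM, 37 °C), then 15 min with luciferase substrate and luminescence imaging.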
# RGS4 inh – inhibitors of human regulator of G protein signaling 4 | Transcreener GDP fluorescence polarization, RGS4-accelerated GTP hydrolysis | Potency, µM (top dose mostly 114 µM), usual class: inhibitors | actives 0.039% (n = 390,000) | P49798; also: nearly all actives have a fitted effect of over 75% in size
#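 MLSMR compounds (23 nl, pin-transferred) preincubated 10 min at room temperature with a 500nM (2x) first reagent, then RGS4 at 900nM (2x) plus Transcreener GDP mix added; fluorescence polarization (620/688 nm) read before and after 90 min at 30 °C.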
# A number is an active result; - = inactive; ? = inconclusive; . = not tested or not shown; [ ] = dose if it differs, or a comment. Unless noted, calls follow the shape of the dose curve; as a rule, active = well fitted curve in the direction sought with a large enough effect; inconclusive = small, poorly fitted or top-dose-only effect, or another doubt; inactive = no such curve, though single readings can be large; an effect the other way counts as inactive or inconclusive.
SMILES,D3 ag,B2AR arrestin,D3 antag,PTHR1 agonist,BRCA1 expr act,RGS4 inh
CNCC[C@@H](Oc1ccccc1C)c1ccccc1,-,.,-57,-,-,-
O=C1C(Cl)=C(NC(=O)c2ccccc2)C(=O)C(Cl)=C1NC(=O)c1ccccc1,-,-,-71.4,-,-,-
O=C(Nc1nc2c(s1)CCCC2)c1cc(-c2ccncc2)nc2ccccc12,-,-,?,-,-,-
CN(C)S(=O)(=O)c1cccc(NC(=O)C2CCCN(C(=O)c3ccc(Cl)cc3)C2)c1 (stereo not given),-,.,-,-,-,.
C/C(=C\c1ccccc1)CN1CCN(c2ccccc2)CC1,-,-,-109,-,-,-
O=C(NCCc1c[nH]c2ccccc12)OCCCCOC(=O)NCCc1c[nH]c2ccccc12,60,-,-,-,-,-
Nc1ccnc(=O)[nH]1,-,-,-,-,-,-
Cc1ccc(S(=O)(=O)N/N=C\c2cc([N+](=O)[O-])ccc2Cl)cc1,-,-,-63,-,-,-
N#Cc1c(F)cccc1N1CCN(Cc2ccc3c(c2)OCO3)CC1,-,-,-91,-,-,-
N=C(N)c1ccc(OCCCOc2ccc(C(=N)N)cc2)cc1,-,.,.,.,.,.
N#CC(C#N)=C1C=CC=CN1/C(=C\c1ccco1)C(=O)c1ccc(-c2ccccc2)cc1,-,-,-92,-,-,?
Cc1ccc(N2CCN(S(=O)(=O)c3ccc(F)c(C)c3)CC2)c(C)c1,-,-,-51,-,-,-
Cc1[nH]c2ccccc2c1CCNC(=O)c1ccc2c(c1[N+](=O)[O-])C(=O)c1ccccc1C2=O,-,-,-85.2,-,-,-
c1ccc(-c2cnnc(N3CCCCC3)n2)cc1,-,-,-,-,7.94µM,-
Cc1ccc(Cn2ncc(Cl)c(Cl)c2=O)cc1,-,-,?,-,-,-
CCC(=O)NC(c1cccs1)c1cc([N+](=O)[O-])c2cccnc2c1O (stereo not given),-,-,-69,-,-,-
O=C(NC(c1ccccc1)c1ccc2ccccc2n1)C1CCN(CCOc2ccc(Cl)cc2Cl)CC1 (stereo not given),-,.,-,-,-,.
Cc1c(Cl)c(-c2n[nH]c(=S)n2Cc2ccco2)nn1C,-,-,-54,-,-,-
Cc1ccc2ccccc2c1C(O)c1ncc(-c2ccc(Cl)cc2)[nH]1 (stereo not given),-,.,-,-,-,.
CN1OC[C@@H]2CN(C(=S)Nc3ccc(C#N)cc3)[C@H](c3ccc(N4CCCCC4)cc3)C[C@@H]21,-,.,-,-,-,.
O=C1C2CCCN2C(=O)N1CCCN1CCN(c2cccc(Br)c2)CC1 (stereo not given),-,-,-78,-,-,-
Cc1ccc(C2=Nn3c(COc4ccc(Cl)cc4)nnc3SC2CC(=O)O)cc1 (stereo not given),32.5,-,-,-,-,-
COc1ccc2oc(C(=O)C3CC3)c(N)c2c1,-,-,-,-,6.31µM,-
O=[N+]([O-])c1cccc(/C=N/n2cnnc2)c1O,-,-,-55.0,-,-,-
CC(C)Cc1nn2cc(-c3cccc(Br)c3)nc2s1,66,.,.,-,?,-
Oc1c(Br)cc(Br)cc1/C=N/n1c(-c2ccccc2)n[nH]c1=S,-,-,-51,-,-,?
CN(C(=O)c1ccc2nc(N)sc2c1)c1ccccc1,-,-,-,-,-,-
c1ccc(SCc2nc3ccccc3s2)nc1,-,-,-,-,3.16µM,-
